FBW7 act – human FBW7 E3 ligase activation, primary screen; normalized activity (activation), % at 26.1 µM; AID 1259310; AlphaScreen FBW7–phospho-cyclin E peptide binding, activator screen; Q969H0; actives 0.13% (n = 650,000); in the data active = normalized activity above about 1.9%;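 note: purified mutant Fbw7 with reduced substrate affinity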
GPR151 ag – activates the human receptor GPR151 | Q8TDV0 | PathHunter beta-arrestin GPR151 cells, luminescence | actives 1% (n = 650,000) | activation, % at 11.2 µM | AID 1508602; in the data active = activation above about 4.9%;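 note: 0% = median of compound wells and 100% = cells with positive control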
Target sequence (Q8TDV0 whole entry, looked up): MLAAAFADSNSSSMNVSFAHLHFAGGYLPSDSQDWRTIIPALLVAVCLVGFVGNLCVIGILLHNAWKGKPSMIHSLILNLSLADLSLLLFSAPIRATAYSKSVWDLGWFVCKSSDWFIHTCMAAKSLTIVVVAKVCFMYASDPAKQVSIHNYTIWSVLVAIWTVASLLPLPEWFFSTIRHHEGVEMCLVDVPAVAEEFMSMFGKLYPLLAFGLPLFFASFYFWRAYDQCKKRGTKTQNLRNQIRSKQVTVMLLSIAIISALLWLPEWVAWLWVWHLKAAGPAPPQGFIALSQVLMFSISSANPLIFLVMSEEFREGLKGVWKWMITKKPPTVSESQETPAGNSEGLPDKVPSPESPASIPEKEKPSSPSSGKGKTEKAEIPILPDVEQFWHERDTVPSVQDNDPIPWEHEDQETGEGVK
TEAD-YAP block – TEAD-YAP interaction inhibition; HEK-TIYL cells, TEAD-Gal4/YAP UAS-luciferase luminescence; inhibition, % at 9.12 µM; actives 1.4% (n = 640,000); in the data active = inhibition above about 32%;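 note: 0% = median of test compound wells and 100% = reference inhibitor wells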
MITF primary – inhibitors of human MITF | O75030 | AlphaScreen MITF homodimerization, bead proximity signal | inhibition, % at 2.6 µM | actives 0.91% (n = 650,000) | AID 1259374; in the data active = inhibition above about 50%;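 note: 0% = vehicle wells with protein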
MITF confirm – human MITF inhibition, confirmation. shares compounds with MITF primary. AID 1259372. AlphaScreen MITF homodimerization, biotin/His-MITF beads. inhibition, % at 2.6 µM. actives 16% (n = 4,700);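 active = inhibition above a cutoff derived from the DMSO control wells, cut at about 28% in these data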;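 note: 0% = MITF dimer wells with DMSO only; inhibitors lower the bead chemiluminescence by keeping MITF from dimerizing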
AS interf ctr – counter-screen: compounds optically interfering with AlphaScreen; shares compounds with MITF primary; LysRS AlphaScreen counterscreen, signal interference, triplicate; inhibition, % at 2.6 µM; actives 7.6% (n = 4,700);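 active = inhibition above a cutoff derived from the DMSO control wells, cut at about 30% in these data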
* hit, by the source's call; / = no result given. In the library only some 3.5% were active in any assay of this set; here they are far more common.

SMILES | FBW7 act | GPR151 ag | TEAD-YAP block | MITF primary | MITF confirm | AS interf ctr
O=[N+]([O-])c1ccc(/C=N/Nc2nc3ccccc3o2)cc1 | 0 | 1 | -24 | -12 | / | /
CCOC(=O)c1c(C)[nH]c(C(=O)CSc2nnnn2-c2ccc(Cl)cc2)c1C | 0 | -2 | -4 | -2 | / | /
COc1ccc2c(c1)C1NC(=S)N(c3ccc(F)cc3)C(C)(O2)C1C(=O)Nc1ccc(C)cc1C (stereo not drawn) | 0 | 0 | 7 | 32 | / | /
O=C(O)C1CSC(c2cc(Br)ccc2F)N1 (stereo not drawn) | 0 | -1 | -33 | -2 | / | /
CCCC(=O)Nc1ccccc1C1(C)CC1 | 0 | -1 | 3 | 59* | -3 | -17
COc1ccc(Cl)cc1NC(=S)NCCn1cc(Br)cn1 | 0 | -1 | -2 | 14 | / | /
COc1ccc(-c2cnn3ccc(NCc4cccnc4)nc23)c(OC)c1 | -1 | -1 | 2 | -17 | / | /
CCOC(=O)c1cnc2ccccc2c1Nc1ccc(C)c(C)c1 | 0 | -1 | -11 | 54* | -11 | -8
O=C(OCCOc1ccc(Br)cc1)c1cc[n+]([O-])cc1 | 0 | -1 | 4 | 2 | / | /
CCO/C(C)=C\c1sc2ccc(OC)cc2[n+]1CC | 1 | 0 | 8 | 8 | / | /
COCc1c(C(=O)N/N=C\c2ccc(N(C)C)cc2)nnn1-c1nonc1N | 1 | 0 | 6 | 26 | / | /
CC1CCCC(NC(=O)CN(C)S(=O)(=O)c2cccc3cccnc23)C1C (stereo not drawn) | 1 | 0 | -4 | 64* | 10 | 10
CCN(CC)c1cc(-c2ccccc2F)nc(-c2ccncc2)n1 | 0 | 1 | -10 | 5 | / | /
O=C(Cn1nnc(-c2ccc(S(=O)(=O)N3CCCC3)cc2)n1)NCC1CCCO1 (stereo not drawn) | 0 | 2 | 2 | 0 | / | /
c1ccc(COc2ccc(OCCCn3ccnc3)cc2)cc1 | 0 | -6 | 54* | 79* | 6 | 18
Oc1ccc(CNc2ccc(F)cc2)c2cccnc12 | -1 | -2 | 11 | 66* | 104* | 100*
COc1ccccc1CN(C)CCc1ccccn1 | 1 | -1 | 7 | 67* | -7 | -3
CCOC(=O)C1CCCN(Cc2c(F)cccc2Cl)C1 (stereo not drawn) | 0 | 1 | 0 | 54* | -14 | -5
CCc1ccc(CN2CCN(CC3CC=CCC3)CC2)cc1 (stereo not drawn) | 0 | -1 | -8 | 69* | -4 | 1
Cc1nn(CC(=O)N2CCc3ccccc32)c(=O)c2cccn12 | 0 | 1 | 2 | 9 | / | /
Nc1nonc1-n1nnc(C(=O)N/N=C/c2ccncc2)c1CN1CCCCCC1 | 0 | 1 | 15 | -23 | / | /
FC(F)(F)c1ccccc1CN1CCN(c2ncccn2)CC1 | 0 | 1 | 7 | 51* | 15 | 7
Nc1ccccc1C(=O)OCC(=O)c1ccc(Br)cc1 | 0 | 0 | -9 | -17 | / | /
Fc1cc(-c2ccnc(Nc3ccc(-n4cnc(C(F)(F)F)n4)cc3)n2)cc(N2CCN(C3CC3)CC2)c1 | 0 | -1 | 9 | 13 | / | /
Cn1cccc1CN1CCN(C(=O)c2ccccc2F)CC1 | 0 | 0 | 8 | 54* | 11 | 17
SMILES | FBW7 act | GPR151 ag | TEAD-YAP block | MITF primary | MITF confirm | AS interf ctr
CN(C)CCCNc1ncnc2sc3c(c12)CCC3 | 0 | 1 | 20 | 79* | 13 | 30*
Cc1ccc(C(=O)NCc2ccncc2)cc1[N+](=O)[O-] | 0 | 0 | 11 | 0 | / | /
COc1cc(/C=C(/C#N)C(=O)NCCc2c[nH]c3ccccc23)cc(Cl)c1O | 0 | 0 | 7 | 1 | / | /
O=C(O)c1ccc(-c2cnc3ccc(NC4CCC(O)CC4)nn23)cc1 (stereo not drawn) | 0 | 0 | 0 | -10 | / | /
Cc1cc(C)c(OCCOCCN2CCN(C)CC2)c(Cl)c1 | 0 | 1 | -3 | 67* | 20 | 16
N#C/C(=C\c1ccc(OCC(=O)NCC2CCCO2)cc1)C(=O)NCc1ccccc1 (stereo not drawn) | 0 | 1 | 7 | -22 | / | /
Cc1ncn(-c2ccc(Nc3ncc4cccc(C)c4n3)cc2)n1 | 0 | 4 | -11 | -10 | / | /
Cc1cc2c(N3CCN(c4ccccc4)CC3)ncnc2s1 | 0 | 0 | 6 | 1 | / | /
CN(C)C1CCN(C(=O)c2cc(COc3ccc4ncccc4c3)on2)C1 (stereo not drawn) | 0 | -1 | 19 | 9 | / | /
O=C(c1ccccc1F)N1CCN(Cc2ccccc2C(F)(F)F)CC1 | 0 | -1 | -3 | 58* | 1 | -9
